Rows were chosen to be rich in hits. Some 1.6% of all compounds tested hit in one or more screens of this group.
KCNQ2 enhance = potentiators of rat KCNQ2 potassium channel. O88943. CHO-K1 KCNQ2, FluxOR thallium flux fluorescence; active compounds read high. B-score at 10 µM. hit rate 0.54% among 310,000. AID 2239;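 active = fluorescence ratio B-score at least 3 SD of library B-scores, with initial fluorescence B-score within 3 of them, cut at about 5.3 in these data; same plate scores as AID 2156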;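 also: B-score of peak minus minimum over baseline fluorescence ratio after K+ and Tl+ stimulus; positive B-score means potentiation of KCNQ2 with more thallium influx and brighter signal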
Target sequence (O88943 whole entry, looked up): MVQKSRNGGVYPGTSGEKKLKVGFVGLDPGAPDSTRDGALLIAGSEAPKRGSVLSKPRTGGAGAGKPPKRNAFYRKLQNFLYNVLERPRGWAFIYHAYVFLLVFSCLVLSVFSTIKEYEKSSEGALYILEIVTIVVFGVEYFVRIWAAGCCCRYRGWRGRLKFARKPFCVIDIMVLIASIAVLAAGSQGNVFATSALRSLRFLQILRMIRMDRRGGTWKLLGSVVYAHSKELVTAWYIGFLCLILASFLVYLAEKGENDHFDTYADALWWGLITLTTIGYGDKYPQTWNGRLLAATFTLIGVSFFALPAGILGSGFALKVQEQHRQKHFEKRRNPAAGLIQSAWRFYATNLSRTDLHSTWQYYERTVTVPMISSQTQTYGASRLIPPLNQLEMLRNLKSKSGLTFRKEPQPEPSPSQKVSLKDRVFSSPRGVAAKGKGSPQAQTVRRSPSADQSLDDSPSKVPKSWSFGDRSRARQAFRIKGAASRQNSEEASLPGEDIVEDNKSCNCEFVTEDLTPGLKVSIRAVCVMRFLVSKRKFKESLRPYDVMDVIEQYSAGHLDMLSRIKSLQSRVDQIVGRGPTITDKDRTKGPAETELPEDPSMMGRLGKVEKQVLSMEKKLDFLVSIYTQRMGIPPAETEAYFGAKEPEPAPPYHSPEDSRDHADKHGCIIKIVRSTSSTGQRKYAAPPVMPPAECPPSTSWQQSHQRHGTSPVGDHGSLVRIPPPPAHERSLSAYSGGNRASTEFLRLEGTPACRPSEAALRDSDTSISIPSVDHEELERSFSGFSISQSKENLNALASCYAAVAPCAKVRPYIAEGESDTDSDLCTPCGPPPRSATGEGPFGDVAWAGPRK
KCNQ2 inh = KCNQ2 (rat) channel inhibition; O88943; CHO-K1 KCNQ2, FluxOR thallium flux, 20 min; active compounds read low; B-score at 10 µM; hit rate 1.1% among 310,000; AID 2156;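 active = fluorescence ratio B-score at most minus 3 library SDs, with starting brightness B-score within 2 library SDs, cut at about -5.5 in these data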
The depositor's hits bear a star; i = inactive; nt = no result shown.

SMILES | KCNQ2 enhance | KCNQ2 inh
CC(C)CCNC(=S)Nc1ccc([N+](=O)[O-])cc1 | 14* | i
CCc1ccc(NC(=O)C2C3/C=C\CCCCC32)cc1 (stereo not drawn) | 5.8* | i
C=CCc1cccc(/C=N/NC(=O)CNc2ccccc2OC)c1O | 6.2* | i
CS/C(=C/[N+](=O)[O-])Nc1cccc2c1C(C)CC2(C)C (stereo not drawn) | nt | i
CC1(C)Cc2c(C#N)c(NCc3ccco3)nc(-c3ccco3)c2CO1 | 0.49 | i
O=C(CCc1nnc(-c2ccsc2)o1)NCc1ccccc1OC(F)(F)F | -6.3 | -6.3*
C1=C(CCNCC2CC2)CCCC1 | 1.2 | i
CSc1ccccc1OCc1cc(C(=O)NCCC2=CCCCC2)no1 | nt | i
COc1cc(C(C2=C(O)CC(C)(C)CC2=O)C2C(=O)CC(C)(C)CC2=O)cc(OC)c1OC (stereo not drawn) | nt | i
O=C(NCCNC(=O)c1cc(Cl)ccc1Cl)c1ccco1 | 0.09 | i
O=C1C(Cl)=C(N2CCC(C(=O)O)CC2)C(=O)c2ccccc21 | nt | i
Cc1ccc(N=Cc2cc(Cl)cc(Cl)c2O)nc1 | 12* | i
COc1ccc(-c2noc(-c3ccccc3F)n2)cc1 | 0.05 | i
COc1ccccc1CCNC(=O)c1ccc(NC(=O)CC2SC(N3CCCC3)=NC2=O)cc1 (stereo not drawn) | nt | i
CCOC(=O)CC(=O)N/N=C/c1c(N)n(C)c(=O)n(C)c1=O | 0.14 | i
Cc1cccc(OCC(=O)NCCCNC(=O)c2ccncc2)c1 | 1.7 | i
COc1cccc(N2CCN(C(=O)c3ccc(-c4ccccc4)cc3)CC2)c1 | nt | i
CCc1ccccc1N1CCN(S(=O)(=O)c2cc(OC)ccc2OC)CC1 | -7.1 | -7.1*
Cc1cccc(C(C)C)c1NC(=O)c1cc2ccccc2o1 | nt | i
O=C(O)c1sc2cc(C(F)(F)F)cnc2c1-c1cccs1 | nt | i
COc1ccc(C(=O)NC(=S)N2CCNC(=O)C2)cc1Br | 1.3 | i
CN1CCN(c2c(/C=N/O)c3ccccc3n2C)CC1 | 1.7 | i
Cc1ccccc1N(CC(=O)NCC1CCCO1)C(=O)CCC(=O)Nc1nccs1 (stereo not drawn) | 1.1 | i
CNC(=O)c1c(C)noc1C | nt | i
COc1ccc(/C=C2/SC(=O)N(CCC(=O)Nc3ccc(C)cc3)C2=O)cc1OC | 0.85 | i
SMILES | KCNQ2 enhance | KCNQ2 inh
CCOc1ccccc1NC(=O)C(OC(=O)c1cc(C)oc1C)c1ccccc1 (stereo not drawn) | -5.8 | -5.8*
CCOC(=O)c1ccc(Nc2ncnc3ccc(C)cc23)cc1 | 0.62 | i
CCN(CC)S(=O)(=O)c1ccc(C(=O)NC(=S)N(CCO)Cc2ccccc2)cc1 | 1.4 | i
CCOC(=O)C1=C(C)N=c2s/c(=C/c3cccc(OCC(=O)O)c3)c(=O)n2C1c1ccc(F)cc1 (stereo not drawn) | 0.96 | i
COc1ccccc1CNC(=O)C(C)n1cccc1C(=O)c1ccccc1 (stereo not drawn) | -5.7 | -5.7*
CCc1cccc(NC(=O)CS(=O)Cc2nc(-c3ccc(C)cc3)oc2C)c1 (stereo not drawn) | 0.81 | i
COc1cccc(C2N=C(c3ccccc3C)NO2)c1OC (stereo not drawn) | nt | i
COc1cccc(OC)c1C(=O)Nc1cccnc1 | nt | i
CCOC(=O)C1=C(C)n2c(s/c(=C/c3cccc([N+](=O)[O-])c3)c2=O)=NC1c1ccc(O)c(OC)c1 (stereo not drawn) | -6.1 | -6.1*
Cc1ccnc(NC(=S)N2CCN(c3cccc(C(F)(F)F)c3)CC2)c1 | 2.3 | i
O=C(NNC(=S)Nc1ccccc1)c1cc(-c2cccnc2)nc2ccccc12 | -6.1 | -6.1*
O[C@@H](CNC[C@H](O)c1ccccc1)c1ccccc1 | nt | i
Cc1ccc(NC(=O)c2cc(C)nc3ccccc23)cc1 | 0.37 | i
CCn1nc(C)cc1C(=O)N1CCCC(C(=O)c2ccccc2SC)C1 (stereo not drawn) | 2 | i
O=C(CN(Cc1ccccc1)S(=O)(=O)c1ccc(Br)cc1)NCc1ccco1 | -6.6 | -6.6*
CCCCN(C)CCNC(=O)CN1C(=O)CSc2ccc(S(=O)(=O)N3CCCC3)cc21 | 0.14 | i
N=C1S/C(=C\c2cn[nH]c2-c2ccc(F)cc2)C(=O)N1c1ccccc1F | 0.92 | i
CCOc1ccccc1NS(=O)(=O)c1ccc2c(c1)n(C)c(=O)c(=O)n2C | 0.52 | i
O=C(CN1CCOCC1)Nc1ccc(NC(=O)c2ccccc2F)cc1 | 0.01 | i
Cc1cc(NC(=O)C(C)Sc2nc(-c3ccccc3)cc(=O)[nH]2)no1 (stereo not drawn) | 1.5 | i
CN(C)/C=C(/C#N)C(=O)c1cccc(Oc2ccc(C(C)(C)C)cc2)c1 | -7.8 | -7.8*
Cc1nnnn1/C(=C\c1ccccc1)C(=O)OCC(=O)NC1CCCCC1 | -6 | -6*
CC1CCN(C(=S)NC(=O)c2ccccc2)CC1 | 0.9 | i
Brc1ccc(CSc2nnc(-c3ccccn3)n2Cc2ccco2)cc1 | nt | i
COc1ccc(/C=N/n2cncn2)cc1Cn1nc(C)c([N+](=O)[O-])c1C | nt | i
SMILES | KCNQ2 enhance | KCNQ2 inh
CCOc1ccc(NC(=O)c2ccco2)cc1 | 1.8 | i
Clc1cccc(CSc2nnc(-c3ccccn3)n2Cc2ccco2)c1 | -6.7 | -6.7*
COC(=O)c1ccccc1NC(=O)CSc1nnnn1CC(=O)O | 1 | i
COCCn1cc(C(=O)N2CCC(C)CC2)c2c3ccccc3n(C)c2c1=O | -5.7 | -5.7*
CCCc1ccc(Oc2cc(N3CCOCC3)nc(-c3ccccc3)n2)cc1 | nt | i
COc1ccc(C)cc1Nc1n[n+](-c2ccccc2)c(-c2ccc(N(C)C)cc2)s1 | -5.7 | -5.7*
CCCOc1ccc(N2C(=O)CC(N(CCc3ccc(OC)cc3)C(=O)c3ccccc3)C2=O)cc1 (stereo not drawn) | nt | i
CCCNS(=O)(=O)/C=C/c1ccccc1 | 1.2 | i
COc1ccc(CN(C)C(c2ccccc2)c2nnnn2-c2ccccc2C)c(OC)c1C (stereo not drawn) | -6 | -6*
CC(C)(C)NC(=O)CSc1nc(-c2ccc(F)cc2)cs1 | nt | i
CC(NC(=O)c1ccccc1Br)c1ccc2c(c1)CCCC2 (stereo not drawn) | nt | i
CCOc1cc(N(CC)CC)ccc1/C=C(/C#N)c1nc2ccccc2[nH]1 | -8.4 | -8.4*
COc1cc(Cl)c(C)cc1NC(=O)CNC(C)c1ccccc1OC (stereo not drawn) | -5.8 | -5.8*
COc1ccccc1CNC(=O)CCC(=O)N1CC(C)Sc2ccccc21 (stereo not drawn) | -6.3 | -6.3*
O=C(O)c1nn(-c2ccccc2)ccc1=O | nt | i
CCN(CC)CCN(C(=O)c1ccc2c(c1)CCCC2)c1nc2c(C)cccc2s1 | -8.1 | -8.1*
